From PubChem BioAssay (EPA / NIEHS)
Several values for one entry are separate records, joined by “and”; a condition that tells them apart may be missing. Equal values may be shown once. Results filed as inconclusive are left out. Some compounds were tested as several samples or in several runs, with calls that do not always agree. Activity calls are given as the source filed them. The calls were made as follows: active = hit-call score of the fitted dose curve at least 0.9, where 1 is the maximum; inconclusive = response in the unintended direction; inactive = score below 0.9.

Key:
[1] = ATG_M_06_XSP2: Attagene TRANS-FACTORIAL Multi-Species (XSP2) HepG2 Assay for M06 Transcription Factor (Internal Marker) (AID 2283811);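 also: internal background marker reporter mRNA measured by RT-PCR and capillary electrophoresis; hits are increases in signal above the DMSO baseline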
Summary of the method: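 Cells of the human liver line HepG2 carried transfected reporter transcription units and were treated for 24 h. Induced reporter transcripts were detected by fluorescence after RT-PCR and capillary electrophoresis, with activity fitted in the gain direction against DMSO.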

[2] = system: turtle Estrogen Receptor (ERa), gene 101933533; assay: ATG_trERa_XSP2: Attagene TRANS-FACTORIAL Multi-Species (XSP2) HepG2 Assay for turtle Estrogen Receptor (ERa) (AID 2283812);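 also: actives raise reporter signal above DMSO so AC50 reflects agonist activity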
Summary of the method: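 Readout is reporter mRNA quantified by RT-PCR with capillary electrophoresis after 24 h compound exposure, increase relative to DMSO. Uses transiently transfected human HepG2 liver cells carrying a chimeric turtle ERa-Gal4 receptor driving GAL4-UAS reporters.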

[3] = biological target: GAL4 Transcription Factor (Internal Marker), GAL4 (gene 855828) (UniProt P04386); assay: ATG_GAL4_XSP2: Attagene TRANS-FACTORIAL Multi-Species (XSP2) HepG2 Assay for GAL4 Transcription Factor (Internal Marker) (AID 2283814);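 also: GAL4 reporter mRNA background control in MRTU transfected cells not a receptor target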
Summary of the method: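 Background-control readout: gain-of-signal fitted against DMSO. After 24 h exposure of transfected HepG2 (MRTU, GAL4-UAS reporters; 3 nM 6-alpha-fluorotestosterone, 1.5 nM norgestrel present), transcripts quantified by RT-PCR and capillary electrophoresis fluorescence.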

[4] = biological target: zebrafish Estrogen Receptor (ER1), esr1 (gene 259252) (UniProt P57717); assay: ATG_zfER1_XSP2: Attagene TRANS-FACTORIAL Multi-Species (XSP2) HepG2 Assay for zebrafish Estrogen Receptor (ER1) (AID 2283816)
Summary of the method: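 After 24 h compound exposure, RNA from transfected HepG2 cells was reverse-transcribed and reporter transcripts resolved by capillary electrophoresis. The TRANS format reads exogenous zebrafish ER1-Gal4 chimera activity on GAL4-UAS elements; gain of signal against DMSO.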

[5] = biological target: chicken Estrogen Receptor (ERa), ESR1 (gene 396099) (UniProt P06212); assay: ATG_chERa_XSP2: Attagene TRANS-FACTORIAL Multi-Species (XSP2) HepG2 Assay for chicken Estrogen Receptor (ERa) (AID 2283817);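 also: actives raise reporter signal above DMSO so AC50 reflects ER activation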
Summary of the method: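 Exogenous chicken ERa-Gal4 chimera activity was assessed in transfected human liver HepG2 cells after 24 h of treatment. Induced reporter mRNA was quantified fluorescently by capillary electrophoresis, with DMSO as baseline.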

[6] = system: zebrafish Estrogen Receptor (ER2a), gene 317734; assay: ATG_zfER2a_XSP2: Attagene TRANS-FACTORIAL Multi-Species (XSP2) HepG2 Assay for zebrafish Estrogen Receptor (ER2a) (AID 2283818);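 also: hits raise reporter mRNA so AC50 reflects activation of zebrafish ER2a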
Summary of the method: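 Multiplexed trans-reporter readout: RT-PCR then capillary electrophoresis of reporter transcripts after 24 h compound treatment. Human HepG2 carries transfected zebrafish ER2a-Gal4 chimera; 3 nM 6-alpha-fluorotestosterone plus 1.5 nM norgestrel present. Induction scored against DMSO.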

[7] = system: chicken Androgen Receptor (AR), gene 422165; assay: ATG_chAR_XSP2: Attagene TRANS-FACTORIAL Multi-Species (XSP2) HepG2 Assay for chicken Androgen Receptor (AR) (AID 2283819);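 also: hits raise reporter mRNA above DMSO so potency is for activation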
Summary of the method: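 Readout is reporter mRNA induction via RT-PCR/capillary electrophoresis after 24 h chemical exposure, positive direction relative to DMSO. Transiently transfected HepG2 express chimeric chicken AR–GAL4; AR stimulated by 3 nM 6-alpha-fluorotestosterone and 1.5 nM norgestrel.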

[8] = system: frog Estrogen Receptor (ER), gene 398734; assay: ATG_frER1_XSP2: Attagene TRANS-FACTORIAL Multi-Species (XSP2) HepG2 Assay for frog Estrogen Receptor (ER) (AID 2283821);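 also: hits raise reporter mRNA above DMSO baseline so potency means agonist or activator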
Summary of the method: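 Gain-of-signal mRNA reporter assay, HepG2 human liver cells, 24 h dosing; transcripts read by fluorescent RT-PCR fragment analysis, DMSO as negative control.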

[9] = system: zebrafish Estrogen Receptor (ER2b), gene 317733; assay: ATG_zfER2b_XSP2: Attagene TRANS-FACTORIAL Multi-Species (XSP2) HepG2 Assay for zebrafish Estrogen Receptor (ER2b) (AID 2283823);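 also: fitted upward as reporter gain over DMSO so potency reflects activation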
Summary of the method: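 Reporter transcripts quantified by RT-PCR, fluorescent labelling and capillary electrophoresis after 24 h dosing of transfected HepG2 expressing zebrafish ER2b-GAL4 fusion. Medium contained 3 nM 6-alpha-fluorotestosterone plus 1.5 nM norgestrel; DMSO baseline.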

[10] = system: zebrafish Androgen Receptor (AR), gene 100005148; assay: ATG_zfAR_XSP2: Attagene TRANS-FACTORIAL Multi-Species (XSP2) HepG2 Assay for zebrafish Androgen Receptor (AR) (AID 2283825);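 also: hits raise reporter mRNA above DMSO so AC50 reflects agonist-type gain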
Summary of the method: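 After 24 h compound exposure in medium with 3 nM 6-alpha-fluorotestosterone plus 1.5 nM norgestrel, HepG2 cells carrying zebrafish AR–GAL4 reporter constructs were assessed for reporter mRNA gain by RT-PCR and capillary electrophoresis.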

[11] = biological target: Estrogen receptor (Homo sapiens) (UniProt P03372); assay: ATG_hERa_XSP2: Attagene TRANS-FACTORIAL Multi-Species (XSP2) HepG2 Assay for human Estrogen Receptor (ERa) (AID 2283827)
Summary of the method: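 Trans-activation of exogenous human ERa-Gal4 chimera read in HepG2 as reporter transcript after 24 h exposure; medium included 3 nM 6-alpha-fluorotestosterone and 1.5 nM norgestrel. Quantified by RT-PCR with capillary electrophoresis, positive-direction fitting against DMSO.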

[12] = system: frog Estrogen Receptor (ER2), gene 100174814; assay: ATG_frER2_XSP2: Attagene TRANS-FACTORIAL Multi-Species (XSP2) HepG2 Assay for frog Estrogen Receptor (ER2) (AID 2283828)
Summary of the method: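 Induction of reporter mRNA, baseline set by DMSO, is the endpoint. The panel was run in transfected HepG2 cells over 24 h, with 3 nM 6-alpha-fluorotestosterone and 1.5 nM norgestrel present to stimulate androgen receptor.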

[13] = biological target: Peroxisome proliferator-activated receptor gamma (Homo sapiens) (UniProt P37231); assay: ATG_hPPARg_XSP2: Attagene TRANS-FACTORIAL Multi-Species (XSP2) HepG2 Assay for human Peroxisome Proliferator-activated Receptor gamma (PPARg) (AID 2283829);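 also: actives raise reporter mRNA above DMSO so AC50 reflects PPARg activation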
Summary of the method: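 HepG2 cells transiently transfected with GAL4-UAS reporter units driven by chimeric NR-Gal4 proteins; androgen receptor stimulated with 3 nM 6-alpha-fluorotestosterone and 1.5 nM norgestrel. After 24 h, reporter mRNA quantified by RT-PCR and capillary electrophoresis versus DMSO.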

[14] = system: frog Androgen Receptor (AR), gene 399456; assay: ATG_frAR_XSP2: Attagene TRANS-FACTORIAL Multi-Species (XSP2) HepG2 Assay for frog Androgen Receptor (AR) (AID 2283824);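 also: reporter mRNA from GAL4-UAS units driven by Xenopus AR-Gal4 chimera; actives raise reporter signal above DMSO so AC50 reflects agonist-like induction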
Summary of the method: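 Reporter transcript induction, read by RT-PCR with fluorescent capillary electrophoresis, in human liver HepG2 cells carrying an exogenous Xenopus AR-Gal4 fusion and GAL4-driven reporters; chemical exposure 24 hours, activity scored upward against DMSO controls.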

[15] = biological target: Nuclear receptor subfamily 1 group I member 2 (Mus musculus) (UniProt O54915); assay: ATG_mPXR_XSP1: Attagene TRANS-FACTORIAL Multi-Species (XSP1) HepG2 Assay for mouse Pregnane X Receptor (PXR) (AID 2283803)
Summary of the method: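 Transiently transfected HepG2 cells expressing a receptor-Gal4 chimera drive a GAL4-UAS reporter; 3 nM 6-alpha-fluorotestosterone included. Reporter mRNA read 24 h post-dose by RT-PCR and capillary electrophoresis; gain of signal relative to DMSO.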

[16] = biological target: frog Thyroid hormone Receptor alpha (TRa), thra-a (gene 397942) (UniProt P15204); assay: ATG_frTRa_XSP1: Attagene TRANS-FACTORIAL Multi-Species (XSP1) HepG2 Assay for frog Thyroid hormone Receptor alpha (TRa) (AID 2283804)
Summary of the method: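 Reporter transcript induction, measured by RT-PCR with 6-FAM labelling and capillary electrophoresis, 24 hr after dosing transiently transfected HepG2 cells expressing a frog TRa-GAL4 fusion; medium contained 3 nM 6-alpha-fluorotestosterone; increase over DMSO scored.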

[17] = system: turtle Thyroid Hormone Receptor, alpha (TRa), gene 101949057; assay: ATG_trTRa_XSP1: Attagene TRANS-FACTORIAL Multi-Species (XSP1) HepG2 Assay for turtle Thyroid Hormone Receptor, alpha (TRa) (AID 2283806)
Summary of the method: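 After 24 h chemical exposure, reporter transcripts were measured by RT-PCR with fluorescent primer extension, HpaI digestion and capillary electrophoresis. Cells were transiently transfected HepG2 expressing exogenous NR-Gal4 chimeras; medium contained 3 nM 6-alpha-fluorotestosterone; fitted upward relative to DMSO.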

[18] = biological target: zebrafish Thyroid Hormone Receptor beta (TRb), thrb (gene 30607) (UniProt Q9PVE4); assay: ATG_zfTRb_XSP1: Attagene TRANS-FACTORIAL Multi-Species (XSP1) HepG2 Assay for zebrafish Thyroid Hormone Receptor beta (TRb) (AID 2283809)
Summary of the method: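 HepG2 cells transiently transfected with multiplexed GAL4-UAS reporter units expressing chimeric zebrafish TRb–Gal4. Dosed 24 h with 3 nM 6-alpha-fluorotestosterone present; reporter mRNA measured by RT-PCR, HpaI digestion and capillary electrophoresis; gain of signal versus DMSO.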

[19] = ATG_XTT_Cytotoxicity_XSP1: Cytotoxicity Assessment in the Attagene TRANS-FACTORIAL Multi-Species (XSP1) HepG2 Assay (AID 2283810)
Summary of the method: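 XTT viability readout taken at 24 hours post-dosing in HepG2 liver cells co-treated with 3 nM 6-alpha-fluorotestosterone. Signal loss relative to DMSO controls reflects cytotoxicity.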

[20] = biological target: Estrogen receptor beta (Homo sapiens) (UniProt Q92731); assay: ATG_hERb_XSP2: Attagene TRANS-FACTORIAL Multi-Species (XSP2) HepG2 Assay for human Estrogen Receptor (ERb) (AID 2283813);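 also: actives raise reporter mRNA above DMSO so AC50 reflects agonist induction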
Summary of the method: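 Transient TRANS reporter system in HepG2: after 24 h of chemical, RNA is reverse-transcribed, reporter cDNA amplified, FAM-labelled and sized by capillary electrophoresis. Induction of the human ERb-Gal4 reporter is measured relative to DMSO.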

Measured: AC50

Chain of Estrogen receptor (Homo sapiens) (P03372 whole entry, looked up, the tested form may be a part): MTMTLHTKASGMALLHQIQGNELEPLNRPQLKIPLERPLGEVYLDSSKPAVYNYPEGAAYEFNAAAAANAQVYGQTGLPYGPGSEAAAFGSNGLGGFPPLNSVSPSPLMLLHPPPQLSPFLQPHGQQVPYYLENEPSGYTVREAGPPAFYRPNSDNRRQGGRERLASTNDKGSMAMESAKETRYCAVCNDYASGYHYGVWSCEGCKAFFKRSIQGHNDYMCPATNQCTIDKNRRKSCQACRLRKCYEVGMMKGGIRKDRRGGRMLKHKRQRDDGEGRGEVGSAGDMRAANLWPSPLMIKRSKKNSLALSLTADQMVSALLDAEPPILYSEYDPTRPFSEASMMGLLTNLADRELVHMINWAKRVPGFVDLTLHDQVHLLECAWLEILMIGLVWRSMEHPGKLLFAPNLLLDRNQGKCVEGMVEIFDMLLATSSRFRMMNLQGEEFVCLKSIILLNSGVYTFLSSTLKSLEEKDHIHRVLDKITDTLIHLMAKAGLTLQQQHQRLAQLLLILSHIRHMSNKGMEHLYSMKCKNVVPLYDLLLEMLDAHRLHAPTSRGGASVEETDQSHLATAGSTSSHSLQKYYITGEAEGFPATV
Chain of Peroxisome proliferator-activated receptor gamma (Homo sapiens) (P37231 whole entry, looked up, the tested form may be a part): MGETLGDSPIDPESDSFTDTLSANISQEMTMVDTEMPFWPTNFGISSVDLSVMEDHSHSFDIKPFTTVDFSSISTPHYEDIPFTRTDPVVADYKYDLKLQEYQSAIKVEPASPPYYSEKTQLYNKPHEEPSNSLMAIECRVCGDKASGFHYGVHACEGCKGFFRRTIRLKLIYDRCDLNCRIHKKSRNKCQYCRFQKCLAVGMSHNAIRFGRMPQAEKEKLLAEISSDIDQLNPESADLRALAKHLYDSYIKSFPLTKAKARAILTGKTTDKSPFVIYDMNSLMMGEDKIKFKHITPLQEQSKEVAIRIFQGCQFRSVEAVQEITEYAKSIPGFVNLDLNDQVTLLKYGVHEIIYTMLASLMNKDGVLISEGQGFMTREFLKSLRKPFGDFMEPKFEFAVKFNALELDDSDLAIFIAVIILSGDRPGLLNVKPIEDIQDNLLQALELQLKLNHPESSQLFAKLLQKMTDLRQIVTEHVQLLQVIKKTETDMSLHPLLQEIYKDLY
Chain of zebrafish Estrogen Receptor (ER1), esr1 (gene 259252) (P57717 whole entry, looked up, the tested form may be a part): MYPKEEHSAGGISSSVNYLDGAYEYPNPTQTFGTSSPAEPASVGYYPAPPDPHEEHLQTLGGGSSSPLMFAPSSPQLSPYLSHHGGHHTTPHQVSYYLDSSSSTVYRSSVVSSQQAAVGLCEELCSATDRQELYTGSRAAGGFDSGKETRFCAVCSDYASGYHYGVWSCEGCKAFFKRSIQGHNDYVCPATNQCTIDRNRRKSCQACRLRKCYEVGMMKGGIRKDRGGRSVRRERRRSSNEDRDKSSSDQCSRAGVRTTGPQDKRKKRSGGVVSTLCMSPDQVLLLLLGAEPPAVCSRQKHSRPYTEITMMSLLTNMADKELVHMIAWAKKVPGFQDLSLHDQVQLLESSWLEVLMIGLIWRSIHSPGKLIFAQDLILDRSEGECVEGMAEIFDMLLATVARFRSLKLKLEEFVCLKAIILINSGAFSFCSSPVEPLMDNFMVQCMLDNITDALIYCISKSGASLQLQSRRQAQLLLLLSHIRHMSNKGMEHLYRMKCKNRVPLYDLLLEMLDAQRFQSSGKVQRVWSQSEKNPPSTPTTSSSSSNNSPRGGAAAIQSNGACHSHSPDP
Chain of chicken Estrogen Receptor (ERa), ESR1 (gene 396099) (P06212 whole entry, looked up, the tested form may be a part): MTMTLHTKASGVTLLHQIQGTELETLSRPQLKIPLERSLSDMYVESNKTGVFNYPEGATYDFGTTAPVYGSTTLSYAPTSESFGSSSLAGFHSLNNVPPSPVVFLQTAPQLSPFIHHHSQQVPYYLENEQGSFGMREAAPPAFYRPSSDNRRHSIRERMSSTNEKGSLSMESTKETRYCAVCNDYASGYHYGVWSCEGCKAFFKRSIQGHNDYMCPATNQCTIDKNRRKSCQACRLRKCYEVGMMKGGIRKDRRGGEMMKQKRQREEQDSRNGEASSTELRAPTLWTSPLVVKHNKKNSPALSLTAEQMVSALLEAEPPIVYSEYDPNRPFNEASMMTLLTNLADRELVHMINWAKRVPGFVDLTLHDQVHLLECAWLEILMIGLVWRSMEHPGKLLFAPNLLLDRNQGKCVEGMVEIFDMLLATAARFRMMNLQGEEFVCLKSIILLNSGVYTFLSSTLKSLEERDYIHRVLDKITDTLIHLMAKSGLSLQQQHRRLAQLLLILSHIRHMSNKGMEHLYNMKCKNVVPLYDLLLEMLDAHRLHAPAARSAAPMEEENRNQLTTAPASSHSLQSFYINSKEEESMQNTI
Chain of GAL4 Transcription Factor (Internal Marker), GAL4 (gene 855828) (P04386 whole entry, looked up, the tested form may be a part): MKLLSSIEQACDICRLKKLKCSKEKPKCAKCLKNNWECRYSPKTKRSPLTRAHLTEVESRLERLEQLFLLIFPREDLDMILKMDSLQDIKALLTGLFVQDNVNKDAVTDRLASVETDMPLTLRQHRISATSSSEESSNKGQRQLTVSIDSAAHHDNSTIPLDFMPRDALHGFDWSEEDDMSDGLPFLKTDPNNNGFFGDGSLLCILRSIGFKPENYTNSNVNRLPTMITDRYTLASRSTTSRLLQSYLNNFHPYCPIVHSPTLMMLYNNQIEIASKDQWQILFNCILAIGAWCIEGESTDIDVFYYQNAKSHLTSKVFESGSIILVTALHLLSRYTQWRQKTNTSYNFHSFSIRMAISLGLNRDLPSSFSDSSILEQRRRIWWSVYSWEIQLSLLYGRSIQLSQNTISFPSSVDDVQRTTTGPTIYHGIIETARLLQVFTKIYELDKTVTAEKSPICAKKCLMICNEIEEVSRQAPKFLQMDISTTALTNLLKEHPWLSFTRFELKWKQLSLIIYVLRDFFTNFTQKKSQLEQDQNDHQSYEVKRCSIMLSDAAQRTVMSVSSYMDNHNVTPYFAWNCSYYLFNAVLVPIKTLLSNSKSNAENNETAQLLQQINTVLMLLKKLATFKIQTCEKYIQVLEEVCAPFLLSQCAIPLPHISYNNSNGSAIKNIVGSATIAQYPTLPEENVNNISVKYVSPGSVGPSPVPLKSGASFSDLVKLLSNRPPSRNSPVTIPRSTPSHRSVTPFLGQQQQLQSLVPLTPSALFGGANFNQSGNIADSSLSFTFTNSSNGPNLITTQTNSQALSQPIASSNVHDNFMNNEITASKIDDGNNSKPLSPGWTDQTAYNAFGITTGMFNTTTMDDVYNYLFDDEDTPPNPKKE
Chain of zebrafish Thyroid Hormone Receptor beta (TRb), thrb (gene 30607) (Q9PVE4 whole entry, looked up, the tested form may be a part): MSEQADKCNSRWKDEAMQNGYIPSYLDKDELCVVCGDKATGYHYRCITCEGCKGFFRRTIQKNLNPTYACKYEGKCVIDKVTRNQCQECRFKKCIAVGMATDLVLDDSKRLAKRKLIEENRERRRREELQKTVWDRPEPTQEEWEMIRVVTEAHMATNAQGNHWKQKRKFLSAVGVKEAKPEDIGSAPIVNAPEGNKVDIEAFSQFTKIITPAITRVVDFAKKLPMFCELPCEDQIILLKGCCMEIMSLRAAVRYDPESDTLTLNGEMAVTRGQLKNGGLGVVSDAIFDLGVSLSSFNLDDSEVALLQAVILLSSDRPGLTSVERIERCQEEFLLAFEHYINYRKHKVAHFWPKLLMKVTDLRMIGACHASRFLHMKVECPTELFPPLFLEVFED
Chain of frog Thyroid hormone Receptor alpha (TRa), thra-a (gene 397942) (P15204 whole entry, looked up, the tested form may be a part): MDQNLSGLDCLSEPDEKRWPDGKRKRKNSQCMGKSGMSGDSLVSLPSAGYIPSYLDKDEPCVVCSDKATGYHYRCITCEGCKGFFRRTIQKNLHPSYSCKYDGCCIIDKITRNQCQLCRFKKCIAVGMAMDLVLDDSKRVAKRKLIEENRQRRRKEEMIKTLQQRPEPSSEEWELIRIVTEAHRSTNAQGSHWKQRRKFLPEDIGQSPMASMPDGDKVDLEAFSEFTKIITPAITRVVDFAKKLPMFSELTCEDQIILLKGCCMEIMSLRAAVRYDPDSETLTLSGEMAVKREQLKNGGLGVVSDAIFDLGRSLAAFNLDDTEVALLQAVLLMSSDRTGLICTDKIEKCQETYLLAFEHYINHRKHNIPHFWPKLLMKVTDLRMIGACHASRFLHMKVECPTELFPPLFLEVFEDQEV
Chain of Estrogen receptor beta (Homo sapiens) (Q92731 whole entry, looked up, the tested form may be a part): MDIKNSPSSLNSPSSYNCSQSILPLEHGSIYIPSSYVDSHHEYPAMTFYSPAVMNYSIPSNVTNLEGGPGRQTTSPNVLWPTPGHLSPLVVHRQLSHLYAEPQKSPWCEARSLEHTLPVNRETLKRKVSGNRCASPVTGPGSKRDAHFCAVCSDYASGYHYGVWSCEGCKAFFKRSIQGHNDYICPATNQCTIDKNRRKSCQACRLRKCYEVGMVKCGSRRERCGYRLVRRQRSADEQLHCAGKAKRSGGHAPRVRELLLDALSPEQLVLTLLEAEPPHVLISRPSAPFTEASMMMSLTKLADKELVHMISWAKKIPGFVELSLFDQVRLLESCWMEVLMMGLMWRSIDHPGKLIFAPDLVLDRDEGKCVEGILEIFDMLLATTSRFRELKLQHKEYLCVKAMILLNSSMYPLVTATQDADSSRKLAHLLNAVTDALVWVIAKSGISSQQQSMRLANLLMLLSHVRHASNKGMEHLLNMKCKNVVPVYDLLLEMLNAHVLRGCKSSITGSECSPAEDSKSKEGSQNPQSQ
Chain of Nuclear receptor subfamily 1 group I member 2 (Mus musculus) (O54915 whole entry, looked up, the tested form may be a part): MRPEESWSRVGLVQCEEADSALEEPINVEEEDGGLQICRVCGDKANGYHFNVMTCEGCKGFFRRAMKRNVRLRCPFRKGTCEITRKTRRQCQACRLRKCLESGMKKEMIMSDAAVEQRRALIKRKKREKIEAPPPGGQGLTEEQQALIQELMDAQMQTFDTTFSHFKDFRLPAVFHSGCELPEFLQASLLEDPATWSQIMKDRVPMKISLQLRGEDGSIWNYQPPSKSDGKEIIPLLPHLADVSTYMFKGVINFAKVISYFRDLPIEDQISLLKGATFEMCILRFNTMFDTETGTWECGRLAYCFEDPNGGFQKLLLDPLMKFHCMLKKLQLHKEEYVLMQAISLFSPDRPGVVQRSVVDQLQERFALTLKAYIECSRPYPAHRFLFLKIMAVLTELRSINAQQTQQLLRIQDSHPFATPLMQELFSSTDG

C=CCOC(=O)c1ccccc1C(=O)OCC=C
inactive: [1] | [3] | [4] | [5] | [6] | [7] | [8] | [10] | [12] | [13]
active: [2] 74.3 µM and 100 µM | [5] 62.3 µM | [9] 139 µM and 78.9 µM | [11] 53.5 µM and 100 µM | [12] 51.2 µM | [13] 43.7 µM

CCCc1cc(=O)[nH]c(=S)[nH]1
inactive: [4] | [8] | [9] | [14] | [10] | [11] | [13]

CC(=O)C(C)=CC1C(C)=CCCC1(C)C (stereo not drawn)
inactive: [1] | [3] | [4] | [13]
active: [2] 29.9 µM and 25.5 µM | [4] 34.2 µM | [5] 19.8 µM and 14 µM | [6] 15 µM and 19.8 µM | [8] 27.3 µM and 27.2 µM | [9] 32 µM and 29.8 µM | [11] 19.8 µM and 21.3 µM | [12] 27.7 µM and 14.7 µM | [13] 64.4 µM

CC(C)(C)c1cc(O)c(C(C)(C)C)cc1O
active: [9] 49.3 µM | [13] 42.7 µM
not listed: [3] | [10] | [14]
inactive: all other assays above
